BoNT-F LC inh: BoNT/F light chain protease inhibitors, primary screen, biochemical, flow cytometry, MLPCN library | Multiplex microsphere protease cleavage assay | inhibition, % at 10 µM | 0.22% of 360,000 active; in the data active = inhibition above about 35%, passing the limit was not always enough; inconclusive = no clear call, values can overlap the other calls; also: plate controls were buffer without enzyme for full effect and enzyme alone for no effect
Bead autofluor: counter-screen for toxin protease inhibitors: compound fluorescence. compound autofluorescence counterscreen, microsphere flow cytometry; stronger effect = higher value. fluorescence intensity (test concentration not listed). 3.1% of 360,000 active. AID 624483; in the data active = fluorescence intensity above about 16000; inconclusive = no clear call, values can overlap the other calls
BoNT-A LC inh2: BoNT/A light chain protease inhibitors, primary screen, biochemical, flow cytometry, MLPCN library; multiplex microsphere protease substrate cleavage; 0.17% of 360,000 active; Botulinum neurotoxin type A light chain protease (Clostridium botulinum A str. ATCC 3502); inhibition, % at 10 µM; AID 588499, 2011; also: plate controls were buffer without enzyme for full effect and enzyme alone for no effect
Anthrax LF inh2: Bacillus anthracis LF protease inhibitors, primary screen, biochemical, multiplex microsphere, MLPCN library; multiplex microsphere protease cleavage assay; inhibition, % at 10 µM; 0.12% of 360,000 active; also: plate controls were buffer without enzyme for full effect and enzyme alone for no effect
BJeLR lethal: MLPCN primary cell-based screen for lethality selective to Ras in HRASV12 cells. BJeLR (HRASV12) viability, CellTiter-Glo ATP luminescence, 48 h. inhibition, % (no concentration beside the values). 0.17% of 300,000 active; in the data active = inhibition above about 50%; inconclusive = no clear call, values can overlap the other calls
Numbers without * were called inactive; ? = inconclusive; . = no result given. Shown are actives, neighbours in structure and some others; about 3.5% of the full set was active somewhere. Rule as the data show it, unless noted: active = inhibition above about 30%; inconclusive = no clear call, values can overlap the other calls; inactive = below that.

SMILES	BoNT-F LC inh	Bead autofluor	BoNT-A LC inh2	Anthrax LF inh2	BJeLR lethal
Cc1ccc(Cn2c(CN(C)Cc3ccccc3)nc3c2c(=O)n(C)c(=O)n3C)cc1	-9	5955	-1	-4	3
CC(C)c1ccc(-c2nnn(CCC(=O)O)n2)cc1	0	16264*	0	-2	-2
CCN(CC)c1ccc(/C=N/n2nnnc2N)c(O)c1	-4	22051*	3	-5	3
CCOC(=O)c1c(NC(=O)CSc2nnc(Cc3ccccc3)o2)sc(C(C)=O)c1C	-11	18103*	?	-3	18
Cc1cc(NC(=O)CSCC(=O)Nc2nc3ccc(F)cc3s2)no1	0	3520	0	0	.

Bioassay records: PubChem BioAssay, several laboratories
